# Test results taken from PubChem BioAssay (NCI).
# This is part of a sample that, as a whole, favours compounds with a hit. Of some 83,000 tested, about 20% had one in any assay.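 Compound tested at a single concentration for 48 hours in 96-well plates; a percent growth value below 10 was scored as active.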 Unmarked numbers belong to inactive results. Active and inactive are the calls of the source.
# Test system: KM12 colon
# Assay: NCI-60 one-dose screen, 48 h (100 = growth as untreated, 0 = no growth, -100 = all killed)
# Details: 10 µM unless noted
row,SMILES,growth
1,COCCOc1cc2ncnc(N3CCN(c4ncc(S(=O)(=O)N5CCCCC5)cn4)CC3)c2cc1OCCOC,97.6%
2,COC(=O)[C@]1(C)CCC[C@]2(C)[C@H]3C[C@H]4C(C(C)C)=C[C@]3(CC[C@H]21)[C@@H]1C(=O)CC[C@H](OCCC#N)[C@@H]14,82%
3,O=C(O)CCN1C(=O)/C(=C/C(Cl)=C/c2ccccc2)SC1=S,15.3%
4,O=C(/C=C/c1cccc(Cl)c1)c1ccc(Nc2nc(Nc3ccc(F)cc3)nc(Nc3ccc(Cl)cc3)n2)cc1,112%
5,CC(C)(Sc1cc(C(C)(C)C)c(O)c(C(C)(C)C)c1)Sc1cc(C(C)(C)C)c(OC(=O)CCCC(=O)O)c(C(C)(C)C)c1,36.7%
6,Fc1cc2c(cc1Cl)N(c1ncnc3ccc(-c4ccc5n[nH]nc5c4)cc13)CC2,97.7%
7,CCSC(SCC)c1ccc(Cl)cc1,114%
8,O=C(Nc1nc2ccc(C(=O)N3CCN(/C=C/c4ccccc4)CC3)cc2s1)c1ccc(NCCc2ccccc2)c([N+](=O)[O-])c1,53.5%
9,O=S(=O)(Nc1cc(F)cc(Cl)c1)c1ccc(-c2cnc(C3CC3)o2)cc1,29.4%
10,COC(=O)c1c(C)nc(C)c2c1C(=O)C(Br)=C(NCc1ccccc1)C2=O,37.1%
11,COc1cc2c(c(OC)c1OC)CCC(c1cccc(C(=O)Nc3ccc(C#N)cc3)c1)O2 (stereo not given),60.6%
12,O=C1c2ccccc2-c2c1c1c(=O)[nH]c3ccccc3c1n2Cc1ccccc1,71.2%
13,O=C1c2c(c3c4ccccc4[nH]c3c3ccc4ccccc4c23)C(=O)N1CCN1CCNCC1,36.3%
14,CC(C)=CCCC(C)c1ccc(C)c2c1OCN(CCCCCO)C2 (stereo not given),104%
15,COc1ccc(/C=N/NC(=O)c2ccc(-n3cc(-c4ccccc4)nn3)cc2)cc1OC,104%
16,CCN(CC)S(=O)(=O)c1ccc(S(=O)(=O)N2CCC[C@@H](C(=O)N3CCN(c4nc(C(C)C)no4)CC3)C2)cc1,77.4%
17,Cc1cc(N2CCN(CC(=O)Nc3ccc4c(ccn4C)c3)CC2)nc(N2CCCCCC2)n1,93.1%
18,COc1ccc(Nc2ncc(Br)c(NCCCNC(=O)c3cccs3)n2)cc1,20.6%
19,NC(=O)C(=O)c1ccccc1NC=O,98.6%
20,N#Cc1ccc2c(c1)C(=O)c1c-2n(CCCN)c(=O)c2cc([N+](=O)[O-])ccc12,-98% (active)

row,SMILES,growth
1,c1ccc(Cn2cc3c(c2)-c2oncc2CC3)cc1,13.6%
2,O=C(CSC(=S)n1cnnc1)NC(=O)c1ccccc1,103%
3,O=C1/C(=C\c2ccc3nccnc3c2)SC(=S)N1CCc1ccc(O)cc1,52.1%
4,COc1c(B(O)O)cccc1-c1nc2c(F)cc3[nH]ncc3c2c2c1CCCC2,-12.1% (active)
5,COc1c(B(O)O)cccc1-c1cc(C)c2c(ccc3[nH]ncc32)n1,83.1%
6,CSc1nnc(-c2cc3c([nH]c4ccccc43)c(-c3cccc(O)c3)n2)n1-c1ccccc1,21.6%
7,C=C1C(=O)O[C@H]2[C@H]1CC/C(Cn1cc(-c3ccccc3)nn1)=C\CC[C@@]1(C)O[C@@H]21,56%
8,C=C(CBr)[C@@H]1CC[C@]2(C(=O)O)CC[C@]3(C)[C@H](CC[C@@H]4[C@@]5(C)CCC(=O)C(C)(C)[C@@H]5CC[C@]43C)[C@@H]12,68.6%
9,CCNCCNc1cc(C2CCCCC2)c(C#N)c2nc3ccccc3n12,38.8%
10,COc1cc2c(c(OC)c1OC)CCC(c1cccc(C(=O)Nc3cccc(Cl)c3)c1)O2 (stereo not given),96.3%
11,CCCCCCCC[C@@H]1N[C@@H](C(=O)OC)Cc2c1[nH]c1ccccc21,99.7%
12,CC(=O)Oc1ccc(/C(=C(\C)c2ccc(Cl)cc2)c2ccc(OCCN3CCCCC3)cc2)cc1,24%
13,COc1ccc2cc1Oc1ccc(cc1)C[C@H]1c3c(cc4c(c3Oc3cc5c(cc3OC)CCN(C)[C@@H]5C2)OCO4)CCN1C,55.2%
14,CC(=O)c1c(C)nc2ccccc2c1/C=C/c1ccc(F)cc1,90.7%
15,CN(/C(N)=N/N=C/c1c2ccccc2cc2ccccc12)C1CCCCC1,59.6%
16,CCOC(=O)n1ccn(C)c1=S,101%
17,Cc1cn(-c2cc(NC(=O)c3cncc(C#Cc4cnc(N)c5ncccc45)c3)cc(C(F)(F)F)c2)cn1,25%
18,O=C(Cn1cc(CSc2nc3ccccc3o2)nn1)Nc1ccc(F)cc1F,116%
19,Cc1c2cnccc2c(C)c2c1c1cc(C#N)ccc1n2C,2.89% (active)
20,CNC(=O)c1ccccc1Oc1nc(Nc2cc(OC)c(OC)c(OC)c2)ncc1Br,11%
